# Experimental data taken from PMC12820563, “FoxP3 forms a head-to-head dimer in vivo and stabilizes its multimerization on adjacent microsatellites”.
# In all, about 16,000 sequences were measured (“rpm ratio (pull-down/input)”: median about 0.94, highest 2% from about 1.7 on). This is one part of a sample in which the highest values are shown more often than they occur.
# Target: T1, MBP-FoxP1dN (Mus musculus, UniProt P58462 326-579)
# T1 sequence: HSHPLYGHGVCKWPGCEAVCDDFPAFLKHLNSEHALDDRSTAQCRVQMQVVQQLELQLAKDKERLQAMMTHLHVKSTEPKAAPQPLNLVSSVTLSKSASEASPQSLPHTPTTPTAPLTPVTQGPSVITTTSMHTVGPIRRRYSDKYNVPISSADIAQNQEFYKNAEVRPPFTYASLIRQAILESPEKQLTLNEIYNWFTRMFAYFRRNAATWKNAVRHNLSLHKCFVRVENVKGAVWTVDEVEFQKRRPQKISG
# Experiment: PD-seq (MBP pull-down with sequencing); 20 mM Tris-HCl pH 7.5, 100 mM NaCl, 1.5 mM MgCl2, 0.4 uM protein, 0.1 uM dsDNA library, 30 min, room temperature, amylose pull-down; high values mean tight binding
# Conditions: protein: recombinant; tags: His6-MBP; chain copies: 2; dsDNA, one strand shown
# How it was run: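 Mouse FoxP3 or FoxP1 fragment lacking the N-terminus, His6-MBP-tagged and expressed in E. coli, was incubated at 0.4 µM with 0.1 µM Klenow-filled degenerate double-stranded DNA library for 30 min at room temperature in Tris pH 7.5 buffer with NaCl and MgCl2. Complexes captured on amylose resin were washed three times and their DNA sequenced on Illumina. Binding is reads-per-million enrichment of pull-down over input, replicates pooled.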
row,Sequence,binding signal
1,GATGATTGTTCTCCCAGCTGATGAATTGACAGTTTCGAGTAAACAAATTTTCCTAATCTTTCTGTTCAAGCGCCATCTAC,1.26 RPM ratio (pull-down/input)
2,GATGATTGTTCTCCCAGCTGATGAATTGGCTTAGTCGAGTAAACAAATTTTCCTAATCTTTCTGTTCAAGCGCCATCTAC,0.844 RPM ratio (pull-down/input)
3,GATGATTGTTCTCCCAGCTGATGAATTATGATGATCGAGTAAACAAATTTTCCTAATCTTTCTGTTCAAGCGCCATCTAC,1.15 RPM ratio (pull-down/input)
4,GATGATTGTTCTCCCAGCTGATGAATTTTGACAATCGAGTAAACAAATTTTCCTAATCTTTCTGTTCAAGCGCCATCTAC,1.26 RPM ratio (pull-down/input)
5,GATGATTGTTCTCCCAGCTGATGAATTTTATTAGTCGAGTAAACAAATTTTCCTAATCTTTCTGTTCAAGCGCCATCTAC,1.28 RPM ratio (pull-down/input)
6,GATGATTGTTCTCCCAGCTGATGAATTAGTAACATCGAGTAAACAAATTTTCCTAATCTTTCTGTTCAAGCGCCATCTAC,1.45 RPM ratio (pull-down/input)
7,GATGATTGTTCTCCCAGCTGATGAATTACACAAATCGAGTAAACAAATTTTCCTAATCTTTCTGTTCAAGCGCCATCTAC,1.77 RPM ratio (pull-down/input)
8,GATGATTGTTCTCCCAGCTGATGAATTCGCACAATCGAGTAAACAAATTTTCCTAATCTTTCTGTTCAAGCGCCATCTAC,1.15 RPM ratio (pull-down/input)
9,GATGATTGTTCTCCCAGCTGATGAATTTGTAGTATCGAGTAAACAAATTTTCCTAATCTTTCTGTTCAAGCGCCATCTAC,1.47 RPM ratio (pull-down/input)
10,GATGATTGTTCTCCCAGCTGATGAATTTTTTACCTCGAGTAAACAAATTTTCCTAATCTTTCTGTTCAAGCGCCATCTAC,0.943 RPM ratio (pull-down/input)
11,GATGATTGTTCTCCCAGCTGATGAATTATATCTGTCGAGTAAACAAATTTTCCTAATCTTTCTGTTCAAGCGCCATCTAC,1.08 RPM ratio (pull-down/input)
12,GATGATTGTTCTCCCAGCTGATGAATTGCAGCAATCGAGTAAACAAATTTTCCTAATCTTTCTGTTCAAGCGCCATCTAC,1.33 RPM ratio (pull-down/input)
13,GATGATTGTTCTCCCAGCTGATGAATTACTAATATCGAGTAAACAAATTTTCCTAATCTTTCTGTTCAAGCGCCATCTAC,1.73 RPM ratio (pull-down/input)
14,GATGATTGTTCTCCCAGCTGATGAATTTTACAAATCGAGTAAACAAATTTTCCTAATCTTTCTGTTCAAGCGCCATCTAC,1.1 RPM ratio (pull-down/input)
15,GATGATTGTTCTCCCAGCTGATGAATTGGTATTGTCGAGTAAACAAATTTTCCTAATCTTTCTGTTCAAGCGCCATCTAC,2.44 RPM ratio (pull-down/input)
16,GATGATTGTTCTCCCAGCTGATGAATTATGTTTTTCGAGTAAACAAATTTTCCTAATCTTTCTGTTCAAGCGCCATCTAC,2.19 RPM ratio (pull-down/input)
17,GATGATTGTTCTCCCAGCTGATGAATTTCGAGTTTCGAGTAAACAAATTTTCCTAATCTTTCTGTTCAAGCGCCATCTAC,0.851 RPM ratio (pull-down/input)
18,GATGATTGTTCTCCCAGCTGATGAATTGTTATCCTCGAGTAAACAAATTTTCCTAATCTTTCTGTTCAAGCGCCATCTAC,1.55 RPM ratio (pull-down/input)
19,GATGATTGTTCTCCCAGCTGATGAATTACCAATCTCGAGTAAACAAATTTTCCTAATCTTTCTGTTCAAGCGCCATCTAC,0.961 RPM ratio (pull-down/input)
20,GATGATTGTTCTCCCAGCTGATGAATTATTCGTTTCGAGTAAACAAATTTTCCTAATCTTTCTGTTCAAGCGCCATCTAC,1.01 RPM ratio (pull-down/input)
21,GATGATTGTTCTCCCAGCTGATGAATTCCCCGGATCGAGTAAACAAATTTTCCTAATCTTTCTGTTCAAGCGCCATCTAC,0.788 RPM ratio (pull-down/input)
22,GATGATTGTTCTCCCAGCTGATGAATTACTTTATTCGAGTAAACAAATTTTCCTAATCTTTCTGTTCAAGCGCCATCTAC,1.15 RPM ratio (pull-down/input)
23,GATGATTGTTCTCCCAGCTGATGAATTCAGGGCTTCGAGTAAACAAATTTTCCTAATCTTTCTGTTCAAGCGCCATCTAC,0.881 RPM ratio (pull-down/input)
24,GATGATTGTTCTCCCAGCTGATGAATTTTAGTTTTCGAGTAAACAAATTTTCCTAATCTTTCTGTTCAAGCGCCATCTAC,1.4 RPM ratio (pull-down/input)
25,GATGATTGTTCTCCCAGCTGATGAATTTCTGCAGTCGAGTAAACAAATTTTCCTAATCTTTCTGTTCAAGCGCCATCTAC,0.883 RPM ratio (pull-down/input)
26,GATGATTGTTCTCCCAGCTGATGAATTTATTGTGTCGAGTAAACAAATTTTCCTAATCTTTCTGTTCAAGCGCCATCTAC,1.88 RPM ratio (pull-down/input)
27,GATGATTGTTCTCCCAGCTGATGAATTAGATTTATCGAGTAAACAAATTTTCCTAATCTTTCTGTTCAAGCGCCATCTAC,1.13 RPM ratio (pull-down/input)
